# Results from the supplement of paper PMC9023506.
# Where a name gives a salt, the structure may show the parent alone.
# System: Danio rerio larvae (5 dpf)
# Test: habituation to 1-s acoustic pulses, difference vs DMSO (percentage points (treated minus DMSO)); higher = more of the behaviour than the DMSO vehicle control
# Conditions: 10 µM; exposure time: 3 h pre-incubation + 3 h imaging
# Method: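 5-dpf wild-type zebrafish larvae were imaged in 96-well plates. They were treated with 190 Tocris FDA-approved drugs at 10 µM (1 µl/ml DMSO) for 3 h before and 3 h during imaging at 28.5 °C, 48 larvae per drug. Automated image analysis gave % time moving and optomotor responses. Values are drug group mean minus DMSO vehicle mean (n=844), in percentage points, for 10 behaviours.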
row,Compound,habituation to 1-s acoustic pulses
1,Cc1cccc([C@H](C)c2c[nH]cn2)c1C [Dexmedetomidine hydrochloride],-9.7
2,N[C@@H]1C[C@H]1c1ccccc1 [Tranylcypromine hydrochloride],-0.45
3,C=CCN1C[C@H](C(=O)N(CCCN(C)C)C(=O)NCC)C[C@@H]2c3cccc4[nH]cc(c34)C[C@H]21 [Cabergoline],3.78
4,CC(O)(CS(=O)(=O)c1ccc(F)cc1)C(=O)Nc1ccc(C#N)c(C(F)(F)F)c1 (configuration not stated) [Bicalutamide],-5.47
5,CC[C@@H](C(N)=O)N1CCCC1=O [Levetiracetam],-2.74
6,C=C1C[C@@H]2[C@H](CC[C@]3(C)C(=O)CC[C@@H]23)[C@@]2(C)C=CC(=O)C=C12 [Exemestane],-0.223
7,CC(C)C[C@H]1C(=O)N2CCC[C@H]2[C@]2(O)O[C@](NC(=O)[C@@H]3C=C4c5cccc6[nH]c(Br)c(c56)C[C@H]4N(C)C3)(C(C)C)C(=O)N12 [Bromocriptine mesylate],-3.22
8,O=c1[nH]c2ccccc2n1C1CCN(CCCC(c2ccc(F)cc2)c2ccc(F)cc2)CC1 [Pimozide],-6.41
9,COc1ccc(C(CN(C)C)C2(O)CCCCC2)cc1 (configuration not stated) [Venlafaxine hydrochloride],-6.08
10,COc1cc2c(cc1OC)C1CC(=O)C(CC(C)C)CN1CC2 (configuration not stated) [Tetrabenazine],1.65
11,CCN(C)C(=O)Oc1cccc([C@H](C)N(C)C)c1 [Rivastigmine tartrate],-1.77
12,CN1C[C@H](C(=O)N[C@]2(C)O[C@@]3(O)[C@@H]4CCCN4C(=O)[C@H](Cc4ccccc4)N3C2=O)C[C@@H]2c3cccc4[nH]cc(c34)C[C@H]21 [Dihydroergotamine mesylate],1.85
